A short description of experiment [1]: qHTS profiling for inhibitors of Plasmodium falciparum proliferation (AID 504749). Further: nearly all actives have a fitted effect of over 60% in size.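 On activity, negative = inhibition: 0% = DMSO vehicle and full inhibition = artemisinin control.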 The settings on record: P. falciparum in erythrocytes, SYBR Green DNA, 72 h. In outline: (§1)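 Quantitative HTS: compounds pinned into medium, infected erythrocytes added (0.3% parasitemia, 2.5% hematocrit), 72 h culture at 37 C under 5% CO2. Saponin/Triton lysis with SYBR Green I, overnight RT, then fluorescence read.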
(In general: qHTS replaces the single test concentration by a dilution series.)

In experiment [2] the test system is 3D7. The description is as above. The conditions noted are these: P. falciparum in erythrocytes, SYBR Green DNA, 72 h; series mostly up to 28.7 µM. In outline:
as §1

The test system of experiment [3] is AA1029. The description is as above. The settings on record: P. falciparum in erythrocytes, SYBR Green DNA, 72 h; series mostly up to 28.7 µM. In short, it runs like this:
as §1

The test system of experiment [4] is AS120. The description is as above. The conditions noted are these: P. falciparum in erythrocytes, SYBR Green DNA, 72 h; series mostly up to 28.7 µM. In short, it runs like this: as §1
For experiment [5], the system named is ATS189. The experiment is described as above. The conditions noted are these: P. falciparum in erythrocytes, SYBR Green DNA, 72 h; series mostly up to 28.7 µM. In short, it runs like this: as §1
Experiment [6] concerns ATS95. The description is as above. The settings on record: P. falciparum in erythrocytes, SYBR Green DNA, 72 h; series mostly up to 28.7 µM. In short, it runs like this: as §1
The test system of experiment [7] is C2A. The description is as above. The settings on record: P. falciparum in erythrocytes, SYBR Green DNA, 72 h; series mostly up to 28.7 µM. In outline:
as §1

Experiment [8] relates to CP185. The description is as above. The conditions noted are these: P. falciparum in erythrocytes, SYBR Green DNA, 72 h; series mostly up to 28.7 µM. In short, it runs like this:
as §1

In experiment [9] the test system is CP191. The experiment is described as above. The settings on record: P. falciparum in erythrocytes, SYBR Green DNA, 72 h; series mostly up to 28.7 µM. In short, it runs like this: as §1
Experiment [10] relates to CP192. The experiment is described as above. The settings on record: P. falciparum in erythrocytes, SYBR Green DNA, 72 h; series mostly up to 28.7 µM. In short, it runs like this: as §1
Experiment [11] concerns CP194. Described as above. The settings on record: P. falciparum in erythrocytes, SYBR Green DNA, 72 h; series mostly up to 28.7 µM. In outline:
as §1

In experiment [12] the test system is CP201. Described as above. The conditions noted are these: P. falciparum in erythrocytes, SYBR Green DNA, 72 h; series mostly up to 28.7 µM. In outline:
as §1

Experiment [13] deals with CP203. Described as above. The conditions noted are these: P. falciparum in erythrocytes, SYBR Green DNA, 72 h; series mostly up to 28.7 µM. In outline: as §1
The test system of experiment [14] is CP211. The experiment is described as above. The conditions noted are these: P. falciparum in erythrocytes, SYBR Green DNA, 72 h; series mostly up to 28.7 µM. In short, it runs like this: as §1
Experiment [15] relates to CP217. The experiment is described as above. The settings on record: P. falciparum in erythrocytes, SYBR Green DNA, 72 h; series mostly up to 28.7 µM. In short, it runs like this: as §1
Experiment [16] relates to CP237. Described as above. The settings on record: P. falciparum in erythrocytes, SYBR Green DNA, 72 h; series mostly up to 28.7 µM. In outline:
as §1

The subject of experiment [17] is CP238. The experiment is described as above. The settings on record: P. falciparum in erythrocytes, SYBR Green DNA, 72 h; series mostly up to 28.7 µM. In outline:
as §1

The subject of experiment [18] is CP215. Described as above. The settings on record: P. falciparum in erythrocytes, SYBR Green DNA, 72 h; series mostly up to 28.7 µM. In short, it runs like this: as §1
Experiment [19] concerns 7G8. The experiment is described as above. The settings on record: P. falciparum in erythrocytes, SYBR Green DNA, 72 h; series mostly up to 28.7 µM. In short, it runs like this: as §1
Where [20] appears, read: at 28.7 µM (top of the series), parasite line A.
The mark [21] stands for this setting: at 28.7 µM (top of the series), parasite line B.

Results on 12 compounds are retold here after PubChem BioAssay (NCATS).

Results filed as inconclusive are left out. Values without a mark were called inactive. Active and inactive are the calls of the source. The call rests on the fitted dose curve; in most records, active means well fitted inhibition curve with a large enough effect; inconclusive means small, poorly fitted or top-dose-only effect; inactive means flat fitted curve, though single readings scatter.
Potency means the concentration at half of the fitted maximal effect.

Regarding `O=C1c2ccccc2-c2n[nH]c3cccc1c23`, the activity, negative = inhibition in experiment [1] (setting [20]) was -18.5%; in [1] (setting [21]), -1.75%. For the same compound, the Potency result in experiment [2], in experiment [3], in experiment [4], in [5], in experiment [6] and in experiment [7] was “inactive” throughout. Also, the Potency result in experiment [8], in experiment [9], in [10], in experiment [11], in experiment [12] and in [13] was “inactive” each time. Moreover, the Potency result in experiment [14], in [15], in experiment [16] and in [17] was “inactive” throughout.

On to `Cn1c(NCCN(CCO)CCCc2ccc([N+](=O)[O-])cc2)cc(=O)n(C)c1=O`, for which the figures for the activity, negative = inhibition in experiment [1] (setting [20]) and in experiment [1] (setting [21]) were 6.79% and 16.9%, respectively. For the same compound, the Potency result in [2], in [3], in [4], in experiment [5], in experiment [6] and in [7] was “inactive” throughout. The Potency result in experiment [8], in [10], in experiment [11], in [12], in experiment [13] and in experiment [14] was “inactive” each time. Moreover, the Potency result in [18], in [15], in experiment [16] and in [17] was “inactive” in each case.

Turning to `Cc1cccc(C)c1OCC(=O)N[C@@H](Cc1ccccc1)[C@@H](O)C[C@H](Cc1ccccc1)NC(=O)[C@H](C(C)C)N1CCCNC1=O`, the Potency in experiment [1] (parasite line A) was 8.91 µM (active); in experiment [1] (parasite line B), 5.01 µM (active); in experiment [2], 7.08 µM (active); in [19], 0.794 µM (active); in experiment [3] it was 3.55 µM (active); in [4], 1.41 µM (active). The Potency in [5] was 3.98 µM (active); in experiment [6] it was 3.98 µM (active); in [7] it was 11.2 µM (active); in experiment [8] it was 10 µM (active); in experiment [9], 5.62 µM (active); in experiment [10], 6.75 µM (active). Besides, the Potency in experiment [11] was 7.57 µM (active); in experiment [12], 10.7 µM (active); in [13], 6.01 µM (active); in experiment [14], 7.57 µM (active); in experiment [18], 6.01 µM (active); in [15] it was 3.98 µM (active). The results for the Potency in [16] and in experiment [17] were 2.82 µM (active) and 5.01 µM (active), respectively.

For the compound `O=C1CCc2ccc(OCCCCN3CCN(c4cccc(Cl)c4Cl)CC3)cc2N1`, the results for the Potency in experiment [19], in experiment [9] and in experiment [16] were 12.6 µM (active), 8.91 µM (active) and 14.1 µM (active), respectively. Moreover, the Potency entry in experiment [10], in [11], in experiment [12], in [13], in [14] and in [18] was “inactive” each time.

On to `CC1(C)NC(=O)N(c2ccc([N+](=O)[O-])c(C(F)(F)F)c2)C1=O`, for which the activity, negative = inhibition in experiment [1] (setting [20]) is -1.6%; in experiment [1] (setting [21]), 7.49%. The Potency entry in experiment [2], in experiment [19], in [3], in [4], in experiment [5] and in [6] was “inactive” in each case. Besides, the Potency result in experiment [7], in experiment [8], in experiment [9], in experiment [10], in experiment [11] and in experiment [12] was “inactive” each time. The Potency result in experiment [13], in [14], in experiment [18], in [15], in experiment [16] and in [17] was “inactive” throughout.

For the compound `N=C(N=C(N)N)N1CCOCC1`, the activity, negative = inhibition in experiment [1] (at 12.8 µM (top of the series), parasite line A) was -9.52%; in [1] (at 12.8 µM (top of the series), parasite line B), 11.1%. In addition, the Potency entry in experiment [2], in experiment [19], in [3], in [5], in experiment [6] and in experiment [7] was “inactive” throughout. The Potency entry in [8], in experiment [9], in experiment [10], in [11], in [12] and in experiment [13] was “inactive” each time. The Potency result in [14], in [18], in experiment [15], in experiment [16] and in experiment [17] was “inactive” each time.

Turning to `Cc1ccc(NC(=O)c2ccc(CN3CCN(C)CC3)cc2)cc1Nc1nccc(-c2cccnc2)n1`, the Potency in experiment [1] (parasite line B) is 11.2 µM (active); in [19] it was 7.94 µM (active); in [3], 11.2 µM (active); in experiment [4], 8.91 µM (active); in experiment [5], 12.6 µM (active); in experiment [6], 10 µM (active). The values for the Potency in experiment [7], in [15] and in [16] were 11.2 µM (active), 11.2 µM (active) and 8.91 µM (active), respectively.

Regarding `CCOC(=O)c1c(C)n(C)c2ccc(O)cc12`, the activity, negative = inhibition is 15.4% in experiment [1] (setting [20]) and 20.5% in experiment [1] (setting [21]). The Potency entry in experiment [2], in experiment [19], in [3], in experiment [4], in experiment [5] and in [6] was “inactive” each time. The Potency result in experiment [7], in experiment [8], in [9], in experiment [10], in experiment [11] and in experiment [12] was “inactive” throughout. For the same compound, the Potency entry in experiment [13], in experiment [18], in experiment [15], in experiment [16] and in experiment [17] was “inactive” each time.

As for `CC1(C)CCC(C)(C)c2cc(NC(=O)c3ccc(C(=O)O)cc3)ccc21`, the activity, negative = inhibition in experiment [1] (setting [20]) is -1.01%; in experiment [1] (setting [21]) it was -5.09%. Also, the Potency entry in experiment [2], in experiment [3], in [4], in experiment [5], in experiment [6] and in experiment [7] was “inactive” throughout. In addition, the Potency entry in experiment [8], in experiment [9], in [10], in [11], in experiment [12] and in experiment [13] was “inactive” in each case. The Potency entry in experiment [14], in experiment [18], in experiment [15], in [16] and in [17] was “inactive” throughout.

Take `CN(C)C(=O)COC(=O)Cc1ccc(OC(=O)c2ccc(N=C(N)N)cc2)cc1`: the activity, negative = inhibition in experiment [1] (setting [20]) is -4.03%; in experiment [1] (setting [21]) it was 4.45%. Moreover, the Potency result in [2], in experiment [19], in [3], in [4], in experiment [5] and in experiment [6] was “inactive” in each case. Moreover, the Potency entry in experiment [7], in experiment [8], in experiment [9], in [10], in experiment [11] and in experiment [12] was “inactive” in each case. Further, the Potency entry in experiment [13], in experiment [14], in experiment [15], in [16] and in [17] was “inactive” in each case.

As to `CN(C)c1ccc2nc3ccc(=[N+](C)C)cc-3sc2c1`, the Potency in [1] (parasite line A) is 0.0447 µM (active); in [1] (parasite line B), 0.0631 µM (active); in experiment [2] it was 0.0398 µM (active); in experiment [19], 0.0028 µM (active); in experiment [3], 0.0794 µM (active); in experiment [4], 0.0631 µM (active). The Potency is 0.0794 µM (active) in experiment [5]; 0.0708 µM (active) in experiment [6]; 0.141 µM (active) in [7]; 0.0891 µM (active) in experiment [8]; 0.0794 µM (active) in experiment [9]; 0.0675 µM (active) in [10]. Also, the Potency is 0.0757 µM (active) in [11]; 0.0675 µM (active) in experiment [12]; 0.0338 µM (active) in experiment [13]; 0.0601 µM (active) in experiment [14]; 0.12 µM (active) in experiment [18]; 0.0891 µM (active) in experiment [15]. Also, the Potency was 0.0126 µM (active) in experiment [16] and 0.1 µM (active) in experiment [17].

In the case of `CN1CCC(=C2c3ccccc3CCc3sccc32)CC1`, the activity, negative = inhibition is -27.4% in [1] (setting [20]) and -20.6% in experiment [1] (setting [21]). Further, the Potency result in experiment [2] and in experiment [7] was “inactive” each time. Also, the figures for the Potency in experiment [19] and in experiment [3] were 11.2 µM (active) and 6.31 µM (active), respectively.
